According to PubChem BioAssay (NCATS):
Inconclusive results are not listed. The source made the active and inactive calls. Unless noted, calls follow the shape of the dose curve; as a rule, active = well fitted cell-killing curve with a large enough effect; inconclusive = small, poorly fitted or top-dose-only effect, or effect the other way; inactive = flat fitted curve, though single readings scatter.

Columns and labels:
OV90 = assay: Primary qHTS to identify gynecologic anti-cancer compounds using libraries of approved drugs and bioactive compounds (AID 1345084); details: Gynecologic cancer cell panel viability, ATPlite luminescence, 48 h; series mostly up to 57.5 µM; also: % is scaled to controls: 0 for no effect and ±100 for the full control effect; nearly all actives have a fitted effect of over 55% in size
Summary of the method: (§1)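 Measured: luminescence after ATPlite addition (15 min, RT). Exposure: 48 h, 37 C, 5% CO2.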

PA-1 = assay: as above; details: Gynecologic cancer cell panel viability, ATPlite luminescence, 48 h; series mostly up to 57.5 µM
Summary of the method: as §1

Tov-21-G = assay: as above; details: Gynecologic cancer cell panel viability, ATPlite luminescence, 48 h; series mostly up to 57.5 µM
Summary of the method: as §1

Tov112D = assay: as above; details: Gynecologic cancer cell panel viability, ATPlite luminescence, 48 h; series mostly up to 57.5 µM
Summary of the method: as §1

SKOV3 = assay: as above; details: Gynecologic cancer cell panel viability, ATPlite luminescence, 48 h; series mostly up to 57.5 µM
Summary of the method: as §1

[1] = target: Nuclear receptor subfamily 1 group I member 2 (Rattus norvegicus) (UniProt Q9R1A7); assay: qHTS assay for small molecule activators of the rat pregnane X receptor (rPXR) signaling pathway (AID 651751; call rule not given here; also: 0% is about no effect); details: rPXR reporter cells, luciferase (One-Glo), 24 h
Nuclear receptor subfamily 1 group I member 2 (Rattus norvegicus), sequence (Q9R1A7 whole entry, looked up): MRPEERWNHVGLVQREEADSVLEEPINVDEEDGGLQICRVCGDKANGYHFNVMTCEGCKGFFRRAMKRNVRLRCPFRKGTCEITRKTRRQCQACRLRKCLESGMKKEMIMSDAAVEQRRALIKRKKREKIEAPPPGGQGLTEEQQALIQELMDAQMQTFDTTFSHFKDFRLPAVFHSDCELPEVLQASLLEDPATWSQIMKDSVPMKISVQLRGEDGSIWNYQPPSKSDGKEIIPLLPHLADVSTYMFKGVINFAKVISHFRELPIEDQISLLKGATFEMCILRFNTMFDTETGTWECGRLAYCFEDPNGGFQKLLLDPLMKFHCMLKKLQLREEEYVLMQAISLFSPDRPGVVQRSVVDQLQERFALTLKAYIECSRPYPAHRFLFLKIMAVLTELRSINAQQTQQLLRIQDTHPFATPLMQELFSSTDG

[2] = qHTS assay for small molecule activators of the human pregnane X receptor (PXR) signaling pathway (AID 720659; call rule not given here; also: 0% is about no effect)

O=C(COCC(=O)N1CCN(C(c2ccccc2)c2ccccc2)CC1)Nc1ccc(Cl)cc1C(=O)O
inactive: Potency (OV90) | Potency (PA-1) | Potency (Tov-21-G) | Potency (Tov112D)

COc1ccccc1N1CCN(CCCCNC(=O)c2ccc(-c3cscn3)cc2)CC1
inactive: Potency (OV90) | Potency (PA-1) | Potency (Tov-21-G) | Potency (Tov112D)

C/C=C/C=C/C=C/C(=O)O[C@@H]1C=C(CO)[C@](O)(CO)[C@@]2(C)CCCC(C)(C)[C@H]12
inactive: Potency (OV90) | Potency (PA-1) | Potency (Tov-21-G) | Potency (Tov112D)

O=C(OC(C(F)(F)F)C(F)(F)F)N1CCN(Cc2cccc(Oc3ccccc3)c2)CC1
inactive: Potency (OV90) | Potency (PA-1) | Potency (Tov-21-G) | Potency (Tov112D)

Cc1c(-c2ccc3c(c2)OCO3)oc2ccc(C(O)C(C)O)cc12 (centres undefined)
inactive: Potency (PA-1) | Potency (Tov112D)

NC1(c2ccc(NC(=O)c3ccnc(-c4cc(C(=O)O)ccn4)c3)cc2)CC1
inactive: Potency (OV90) | Potency (SKOV3) | Potency (Tov-21-G) | Potency (Tov112D)

COc1ccc2c(c1)C=C1Cn3c-2c(C2CCCCC2)c2ccc(cc23)C(=O)NS(=O)(=O)N(C)CCOCCN(C)C1=O
inactive: Potency (OV90) | Potency (Tov-21-G) | Potency (Tov112D)

CC(C)C1(O)NC(=O)C(CC2(O)c3ccccc3N3C(=O)C(C)(C)NC32)n2c1nc1ccccc1c2=O (centres undefined)
inactive: Potency (OV90) | Potency (SKOV3) | Potency (Tov-21-G) | Potency (Tov112D)

CC(=O)Nc1cccc2c1c(Sc1ccc(Cl)cc1)c(C)n2CC(=O)O
inactive: Potency (SKOV3)

C=C1C(OC(C)=O)CCC2(C)CCC(C(C)(C)O)CC12 (centres undefined)
inactive: Potency (PA-1) | Potency (SKOV3) | Potency (Tov-21-G) | Potency (Tov112D)

CC1=C2CC3C(CCC3(C)O)C(C)(O)CC2OC1=O (centres undefined)
inactive: Potency (SKOV3) | Potency (Tov-21-G) | Potency (Tov112D)

COc1ccc2c(c1)N1C(=O)C[C@@]34C=CC[N@+]5([O-])CC[C@H]2[C@H](CC3)[C@@]145
inactive: Potency (SKOV3) | Potency (Tov-21-G) | Potency (Tov112D)

C=C1CCc2occ(C)c2[C@H]2[C@H]1[C@@]13O[C@@]1(C[C@@H](C)[C@H]3OC(C)=O)[C@H]1O[C@@]21C
inactive: Potency (PA-1) | Potency (SKOV3) | Potency (Tov-21-G) | Potency (Tov112D)

Fc1ccccc1-c1nc2ccn(Cc3ccc(-c4ccc(C(F)(F)F)cc4C(F)(F)F)nn3)cc-2n1
inactive: Potency (OV90) | Potency (Tov-21-G) | Potency (Tov112D)

Cc1ncc(NC(=O)c2ccc(CN3CCN(C)CC3)c(C(F)(F)F)c2)cc1Nc1nccc(-c2cccnc2)n1
inactive: Potency (PA-1) | Potency (SKOV3) | Potency (Tov-21-G) | Potency (Tov112D)

NC[C@@H]1O[C@@H](O[C@@H]2[C@@H](O[C@@H]3O[C@H](CO)[C@@H](O)[C@H]3O)[C@H](O)[C@@H](N)C[C@H]2N)[C@@H](N)[C@H](O)[C@H]1O
inactive: activity change, negative = cytotoxicity (OV90) 0.365% [at 11.6 µM] | activity change, negative = cytotoxicity (SKOV3) 2.15% [at 11.6 µM] | activity change, negative = cytotoxicity (Tov-21-G) -2.07% [at 11.6 µM] | activity change, negative = cytotoxicity (Tov112D) -1.83% [at 11.6 µM]

O=C(/C=C/C=C/c1ccc2c(c1)OCO2)N1CCCCC1
inactive: Potency (Tov112D)

NC(=O)[C@@H]1CC[C@H](c2ccc(OCc3ccccc3F)cc2)N1
inactive: Potency (PA-1) | Potency (Tov112D)

COc1ccc(CCC(=O)c2c(O)cc(O[C@@H]3O[C@H](CO)[C@@H](O)[C@H](O)[C@H]3O[C@@H]3O[C@@H](C)[C@H](O)[C@@H](O)[C@H]3O)cc2O)cc1O
inactive: Potency (PA-1) | Potency (SKOV3) | Potency (Tov-21-G) | Potency (Tov112D) | max response [1] -0.0245% | outcome [2]

C=C1[C@@H]2CC[C@@]3(C)[C@H](c4ccoc4)OC(=O)C[C@]13O[C@H]1CC(=O)C(C)(C)[C@H](C(O)C(=O)OC)[C@]12C (some centres undefined)
inactive: Potency (OV90) | Potency (SKOV3) | Potency (Tov-21-G) | Potency (Tov112D)

Cn1nccc1-c1ccccc1Oc1ccc(S(=O)(=O)Nc2nccs2)cc1C#N
inactive: Potency (PA-1) | Potency (Tov-21-G) | Potency (Tov112D)

O=C(CCCCC1CCCCC1)N1CCC(c2cnc[nH]2)CC1
inactive: Potency (Tov-21-G) | Potency (Tov112D)

CNc1nc(C)nc(N[C@H]2CCC[C@@H](C(=O)NCc3ccc(C#N)cc3C(F)(F)F)C2)n1
inactive: Potency (OV90) | Potency (SKOV3) | Potency (Tov-21-G) | Potency (Tov112D)

C[C@@H]1C(=O)O[C@H](C)[C@H]1C[C@@H](O)[C@](C)(O)[C@H]1CC[C@@]2(O)C3=CC(=O)[C@@H]4C[C@@H](O)[C@@H](O)C[C@]4(C)C3CC[C@]12C (some centres undefined)
inactive: Potency (OV90) | Potency (SKOV3) | Potency (Tov-21-G) | Potency (Tov112D)

COc1cc(/C=C/CO[C@@H]2O[C@H](CO)[C@@H](O)[C@H](O)[C@H]2O)cc(OC)c1O[C@@H]1O[C@H](CO)[C@@H](O)[C@H](O)[C@H]1O
inactive: Potency (OV90) | Potency (SKOV3) | Potency (Tov-21-G) | Potency (Tov112D)

COc1c(C)c(OCC=C(C)C)cc2c1CNC2=O
inactive: Potency (OV90) | Potency (SKOV3) | Potency (Tov-21-G) | Potency (Tov112D)
